Screens deposited in PubChem by National Center for Advancing Translational Sciences (NCATS).
Most compounds without a hit are left out; they make up all but 0.58% or so of the library.
IL-2 act – IL-2 activation. IL-2 activation reporter assay, cell-based qHTS; stimulated with anti-CD3/CD4/CD28 beads; in transgenic mouse T cells. activation, % (series mostly up to about 46 µM). actives 0.065% (n = 360,000). AID 652025; in the data active means activation above about 50%; inconclusive means mostly about 30% to 49%
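EGFP and DsRed fluorescence is measured by plate cytometry in unstimulated transgenic mouse T cells exposed to compound for 60 minutes, then stimulated 18 hours at 37 degrees C with anti-CD3/anti-CD4 beads plus anti-CD28.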
Epigenetic derep – derepresses silenced GFP reporter in murine cells; Potency, µM (top dose mostly 53.9 µM), actives largely listed as activators; AID 1865; actives 0.2% (n = 280,000); murine LDR cells, GFP reporter derepression, 30 h; further: nearly all actives have a fitted effect of over 60% in size
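Reporter derepression read as number of fluorescent GFP-positive objects, 20-120 um in size, counted by laser-scanning cytometer. Mouse LDR line with an epigenetically silenced CMV-GFP locus; compound incubation 30 h, 37 C.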
PINK1 expr mod – PINK1 expression modulation; PINK1 immunofluorescence, high-content cytometry, 24 h; Potency, µM (doses to about 76.6 µM), most hits filed as activators; actives 0.2% (n = 410,000); AID 624263; active means well fitted activation curve with a large enough effect; inconclusive means small, poorly fitted or top-dose-only effect; cell line not stated here; further: nearly all actives have a fitted effect of over 65% in size
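Cells are seeded, rested 12 hours, then given compound at five concentrations or DMSO for 24 hours. After fixation, blocking and antibody staining, PINK1 amount and mitochondrial localization are scored; CCCP serves as control.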
PKM2 act – activators of human pyruvate kinase M2 | P14618 | purified PKM2, Kinase-Glo ATP luminescence, activation; response scale: 0% is enzyme alone, no compound | actives 0.34% (n = 260,000) | Potency, µM (highest dose often 57.5 µM), most hits filed as activators; further: nearly all actives have a fitted effect of over 55% in size
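Purified hPK-M2 (>95%) run at intermediate activity with 0.1 mM ADP and 0.5 mM PEP in 50 mM imidazole pH 7.2, KCl, MgCl2; 1 h room temperature. ATP formed read by Kinase-Glo luminescence; normalized to uninhibited and no-enzyme controls.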
B2AR arrestin – beta2AR (human) beta-arrestin recruitment activity; Potency, µM (top dose mostly 46.1 µM), actives largely listed as activators; beta-arrestin recruitment to beta2AR, cell-based reporter; actives 0.02% (n = 330,000); AID 492947; further: nearly all actives have a fitted effect of over 65% in size
Target sequence (P07550 whole entry, looked up): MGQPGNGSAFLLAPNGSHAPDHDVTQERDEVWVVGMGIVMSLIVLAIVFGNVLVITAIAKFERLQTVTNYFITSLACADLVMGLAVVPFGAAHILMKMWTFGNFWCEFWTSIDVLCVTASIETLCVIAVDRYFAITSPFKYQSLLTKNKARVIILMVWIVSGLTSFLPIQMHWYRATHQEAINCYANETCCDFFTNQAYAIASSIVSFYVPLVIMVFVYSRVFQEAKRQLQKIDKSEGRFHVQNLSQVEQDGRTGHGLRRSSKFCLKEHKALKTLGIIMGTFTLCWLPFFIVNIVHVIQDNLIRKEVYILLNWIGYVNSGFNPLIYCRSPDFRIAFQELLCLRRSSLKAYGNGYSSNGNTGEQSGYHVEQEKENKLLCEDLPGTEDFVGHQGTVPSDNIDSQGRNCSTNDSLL
Numbers stand for hits; i = inactive; ? = inconclusive; nt = no result shown; [ ] = dose if it differs, or a comment. Unless noted, the call rests on the fitted dose curve; in most records, active means well fitted curve in the direction sought with a large enough effect; inconclusive means small, poorly fitted or top-dose-only effect, or another doubt; inactive means no such curve, though single readings can be large; an effect the other way counts as inactive or inconclusive.

SMILES | IL-2 act | Epigenetic derep | PINK1 expr mod | PKM2 act | B2AR arrestin
CCN1CCCC1CNCc1cc2c(OC)c(OC)c(OC)cc2nc1N(C)C (centres undefined) | nt | nt | i | nt | nt
Cn1ccc(C(=O)NCC2CCC3(CCN(Cc4ccc(F)cc4F)CC3)O2)n1 (centres undefined) | nt | nt | i | nt | nt
O=C(NCCc1ccccn1)C1CC12CCN(C(=O)c1ccc(F)cc1Cl)CC2 (centres undefined) | nt | nt | i | nt | nt
COC(=O)c1cc(CNC(=O)c2cccc(F)c2)cc(NC(=O)c2ccccc2OC)c1 | nt | nt | i | nt | nt
c1ccc(CCNc2ncnc3c2nnn3Cc2ccccc2)cc1 | i | i | 11.2µM | i | i
CCC1C(=O)NCCN1Cc1ccc2c(c1)CN(Cc1ccc(OC)cc1OC)CCO2 (centres undefined) | nt | nt | i | nt | nt
CCn1cc([N+](=O)[O-])c(C(=O)Nc2nc(-c3ccc(C)c(C)c3)c(C)s2)n1 | i | i | 2.82µM | i | i
COc1cc(=O)n2c(c1C(=O)N(C)C(C)c1ccco1)CCN(C(=O)c1ccc(C(C)=O)cc1)CC2 (centres undefined) | nt | nt | i | nt | nt
Cc1cc(SCC(=O)N2CCN(C(=O)c3ccco3)CC2)c(C)cc1Br | i | nt | i | nt | i
CCOc1cc(C(=S)N2CCOCC2)ccc1OS(=O)(=O)c1ccccc1[N+](=O)[O-] | i | i | i | i | 1.2µM
Brc1ccc(OCc2nnnn2-c2ccccc2)cc1 | i | i | i | 25.1µM | i
O=C(NC(=S)NNC(=O)c1ccccc1O)c1ccc(F)cc1 | i | nt | i | i | i
COc1cc(-c2cc(C)c3c(OC)ccc(OC)c3n2)cc2c1OCCN(C(=O)C(C)c1n[nH]c(=O)c3ccccc13)C2 (centres undefined) | nt | nt | i | nt | nt
COc1ccc(-n2c(-c3cccc(C)c3[N+](=O)[O-])n[nH]c2=S)cc1 | i | i | i | 11.2µM | i
[N-]=[N+]=CC(=O)C(Cc1ccccc1)N1C(=O)c2ccccc2C1=O (centres undefined) | i | i | i | 11µM | i
c1ccc2c(c1)ncn2Cc1nnc2sc(-c3ccc4c(c3)OCO4)nn12 | i | i | i | 11µM | i
O=C(COc1ccccc1Cl)Nc1ccc(OCc2cc(=O)n3ccsc3n2)cc1 | nt | i | i | nt | nt
CC(C)N1CC=C2C(C#N)=C(N)C(C#N)(C#N)C(c3ccccc3)C2C1 (centres undefined) | i | i | 7.9µM | i | i
COc1ccccc1NS(=O)(=O)c1cc(NC(=S)Nc2cc(C)cc(C)c2)ccc1Cl | i | i | 45µM | i | i
Cc1nc2ccc(S(=O)(=O)Nc3ccccc3C)cc2s1 | i | i | i | 15.8µM | i
COc1ccc(N/C=C2/Sc3ccccc3NC2=O)cc1 | i | i | i | i | i
COc1cc(/C=C(/C#N)c2nc3ccccc3[nH]2)ccc1Oc1ncccc1[N+](=O)[O-] | i | i | 7.94µM | i | i
O=C(NC(=O)c1ccccc1O)c1ccc(C(F)(F)F)cc1 | i | i | 31.6µM | i | i
Fc1ccc(CCNC(=S)Nc2ccc(F)c(Cl)c2)cc1 | i | i | 14.1µM | i | i
COc1ccc2c(c1)CCc1cnc(-n3ncc(C(=O)N(C)CCc4ccccn4)c3C)nc1-2 | nt | nt | i | nt | nt
SMILES | IL-2 act | Epigenetic derep | PINK1 expr mod | PKM2 act | B2AR arrestin
CN1CC=C2C(C#N)=C(N)C(C#N)(C#N)C(Cc3ccccc3)C2C1 (centres undefined) | i | i | 18µM | i | i
CCCCCCNC(=O)C(C#N)c1nc2ccccc2nc1N1CCCC1 (centres undefined) | ? | i | i | i | i
COC(=O)c1ccccc1SC(CC(=O)c1ccccc1)c1ccc(F)cc1 (centres undefined) | i | 22µM | i | i | i
CCCCCNC(=O)C(C#N)c1nc2ccccc2nc1N1CCCC1 (centres undefined) | 149.9 | i | i | i | i
C=C(C)C(=O)Nc1cccc(C2=NOC3(C2)C[C@@H](C(N)=O)N(C(=O)/C=C/C=C/C)C3)c1 (some centres undefined) | i | i | i | 13µM | i
NC(=S)N/N=C/c1ccc(-c2cccc([N+](=O)[O-])c2)o1 | i | 15.8µM | i | i | ?
CC(=O)Nc1ccc(N=NC2C(=O)N(C(N)=S)N=C2C)cc1 (centres undefined) | i | nt | i | i | i
CN(C)/C=C(\C(=O)c1ccc(F)cc1F)c1nnnn1-c1ccccc1 | i | i | i | 16µM | i
COc1ccc(Cn2nnnc2CN(Cc2cc3ccc(C)cc3[nH]c2=O)C2CCCC2)cc1 | 55 | i | i | i | i
COc1ccc(C2c3ccc(O)cc3Oc3ncn4nc(-c5ccccn5)nc4c32)cc1OC (centres undefined) | i | i | i | i | i
CC12CCC(=O)C=C1C(O)CC1C2CCC2(C)C1CCC2(O)C(=O)CO (centres undefined) | i | nt | i | nt | nt
COc1cc(N2CCCC2)c(OC)cc1/C=c1/sc2nc3ccccc3n2c1=O | nt | 2.82µM | nt | i | i
Clc1cccc(C2Nc3cccc4cccc(c34)N2)c1Cl | i | nt | i | i | 2.82µM
CSc1nc(NCCOCCO)c2sc3nc(-c4ccco4)c4c(c3c2n1)CCC4 | i | i | i | 22µM | i
O=S(=O)(c1cccs1)N1CCN(Cc2nc3ccccc3s2)CC1 | i | i | i | 22µM | i
CC[n+]1c(/C=C2\C=C(C)CC(C)(C)C2)sc2ccccc21 | i | i | 13µM | i | i
Oc1ccc2ccccc2c1/C=N/Nc1nnc(-c2ncc[nH]2)c2ccccc12 | 56 | ? | i | i | i
CC(=O)Nc1ccc(/C=N/NC(=O)c2cc(-c3ccco3)nc3ccccc23)cc1 | i | i | i | i | i
CC(C)C(=O)NCC1CCC2(CCN(Cc3ccc(-c4cccc(Cl)c4)o3)CC2)O1 (centres undefined) | nt | nt | i | nt | nt
CN1C(=O)/C(=C/c2cn(CC(=O)NCc3ccco3)c3ccccc23)NC1=S | nt | ? | nt | 7.9µM | i
CC1=NN(C(N)=S)C(=O)C1N=Nc1ccc([N+](=O)[O-])cc1 (centres undefined) | i | nt | i | nt | 7.1µM
COc1ccccc1C(=O)N[C@@H]1c2ccccc2C2(CCN(Cc3ccc(C)o3)CC2)[C@H]1O | nt | nt | i | nt | nt
COc1ccc(/C=C(/C#N)c2nc(-c3ccc(-c4ccccc4)cc3)cs2)cc1OC | nt | 10µM | i | nt | nt
COc1cc2c3nnc(-c4ccc(F)cc4)c-3cn(Cc3cccc(C)c3)c2cc1OC | 217.8 | 3.55µM | ? | i | i
COc1ccc2nc(NS(=O)(=O)c3ccc(C)cc3)c(Nc3cc(Cl)ccc3OC)nc2c1 | nt | 25µM | i | nt | nt
SMILES | IL-2 act | Epigenetic derep | PINK1 expr mod | PKM2 act | B2AR arrestin
CC[n+]1ccc(/C=C2\Sc3ccccc3N2CCCS(=O)(=O)[O-])c2ccccc21 | i | i | i | i | i
COc1cc2c3nnc(-c4ccccc4)c-3cn(Cc3ccc(F)cc3)c2cc1OC | i | ? | i | i | i
CCC1CN(CCNC(=O)c2cn3cc(C)ccc3n2)Cc2cc(OC)ccc2O1 (centres undefined) | nt | nt | i | nt | nt
C[n+]1ccccc1/C=C1\Sc2ccccc2N1CCO | i | nt | i | i[11.5 µM] | i
Cc1cnc(-n2ncc(C(=O)NC(C)(C)CO)c2-c2cccs2)nc1-c1ccc(F)cc1 | nt | nt | i | nt | nt
Cc1oc(-c2ccccc2NC(=O)C2CCC2)nc1CNC(=O)c1ccc(C#CC(C)(C)O)cc1 | nt | nt | i | nt | nt
CCCCSc1c(C)c2cc3c(cc2[nH]c1=O)OCO3 | i | i | 5.62µM | i | i
COCCNS(=O)(=O)c1ccc2c(c1)oc(=O)c1cc(S(=O)(=O)NCCOC)ccc12 | nt | i | nt | ? | i
OCCN1CCN(Cc2ccc3c(c2)CN(Cc2cc4ccccc4o2)CCO3)CC1 | nt | nt | i | nt | nt
